Source: PubChem BioAssay AID720551 (National Center for Advancing Translational Sciences (NCATS), 2013)
Among all 340,000 compounds or so, about 1,300 (0.38%) were called active. The list comes from a sample in which actives are over-represented; it also holds similar structures and randomly drawn compounds. Unmarked numbers belong to inactive results.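 Rule for the calls: active = maximum activity change below -70%; inconclusive = maximum activity change between -70% and -50%; inactive = maximum activity change above -50%.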

target: Voltage-gated inwardly rectifying potassium channel KCNH2 (Homo sapiens) (UniProt Q12809); experiment: qHTS for Inhibitors of KCHN2 3.1: Wildtype qHTS; details: U2OS, BacMam KCNH2, thallium flux FluxOr; at 1.84 µM; stronger effect = lower value
Sequence (Q12809 whole entry, looked up): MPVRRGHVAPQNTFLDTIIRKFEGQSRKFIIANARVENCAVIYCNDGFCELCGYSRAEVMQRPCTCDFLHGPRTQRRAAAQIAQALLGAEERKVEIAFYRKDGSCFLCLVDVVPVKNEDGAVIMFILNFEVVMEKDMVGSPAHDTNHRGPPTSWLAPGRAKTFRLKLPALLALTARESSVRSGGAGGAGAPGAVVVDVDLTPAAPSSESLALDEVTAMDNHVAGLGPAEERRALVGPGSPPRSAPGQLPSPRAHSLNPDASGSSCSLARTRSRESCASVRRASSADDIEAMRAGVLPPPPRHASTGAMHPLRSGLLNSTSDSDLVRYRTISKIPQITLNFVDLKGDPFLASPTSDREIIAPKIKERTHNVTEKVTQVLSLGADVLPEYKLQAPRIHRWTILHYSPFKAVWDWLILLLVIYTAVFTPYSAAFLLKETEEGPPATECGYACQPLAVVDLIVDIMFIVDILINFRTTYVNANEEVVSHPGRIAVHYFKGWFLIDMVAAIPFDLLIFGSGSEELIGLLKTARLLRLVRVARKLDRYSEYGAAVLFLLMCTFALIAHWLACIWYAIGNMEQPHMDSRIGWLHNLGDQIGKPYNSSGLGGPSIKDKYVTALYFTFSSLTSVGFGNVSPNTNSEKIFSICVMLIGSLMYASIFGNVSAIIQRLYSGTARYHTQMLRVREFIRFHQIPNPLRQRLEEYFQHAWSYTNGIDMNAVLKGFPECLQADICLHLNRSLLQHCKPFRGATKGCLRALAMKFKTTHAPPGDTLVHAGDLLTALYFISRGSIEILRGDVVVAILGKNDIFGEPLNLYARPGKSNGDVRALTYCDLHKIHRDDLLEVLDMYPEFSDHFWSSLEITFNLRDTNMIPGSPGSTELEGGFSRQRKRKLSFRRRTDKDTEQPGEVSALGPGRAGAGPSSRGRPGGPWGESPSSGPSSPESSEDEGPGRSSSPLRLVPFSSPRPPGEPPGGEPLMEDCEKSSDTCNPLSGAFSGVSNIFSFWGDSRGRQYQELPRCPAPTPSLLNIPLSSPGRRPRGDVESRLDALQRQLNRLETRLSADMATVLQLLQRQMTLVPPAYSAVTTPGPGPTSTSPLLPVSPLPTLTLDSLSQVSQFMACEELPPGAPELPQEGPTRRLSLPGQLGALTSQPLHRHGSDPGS
Summary of the method: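 U2OS cells transduced with wild-type KCNH2 virus are loaded with FluxOr dye for 45 min, and thallium flux is measured in kinetic reads before and after stimulation buffer. Rate constants are normalized to DMSO controls.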
% is set by controls: 0 for no effect and ±100 for the full control effect.

Row | Structure (SMILES) | activity change
1 | CCC(c1nnnn1Cc1ccco1)N(Cc1cc2cc(OC)ccc2[nH]c1=O)C1CCCCC1 (stereo unspecified) | 0.509%
2 | COc1ccc(C(=O)NC2CC2)cc1OC1CCN(Cc2ccc(SC)cc2)CC1 | -117% (active)
3 | COc1ccc(OC)c(C(=O)NC2CCCc3c2cnn3-c2cc(C)cc(C)c2)c1 (stereo unspecified) | -0.114%
4 | CCOC(=O)N1CCN(CCC(=O)Nc2ccccc2)CC1 | 9.24%
5 | Cc1cn([C@H]2C[C@H](O)[C@@H](CNC(=O)[C@H](N)Cc3cccnc3)O2)c(=O)[nH]c1=O | -1.56%
6 | COc1cc(OC)cc(C(=O)NCC(=O)N2CCCCCCC2)c1 | 8.95%
7 | Cc1ccc(-c2ccc(C3=CC(=O)CC(C)(C)C3=O)cc2)cc1 | -2.66%
8 | COc1ccc(C(=O)NC2CC2)cc1OC1CCN(C/C=C/c2ccccc2)CC1 | -83.5% (active)
9 | Cc1nnc(SC(C)C(=O)c2c[nH]c3ccccc23)n1C1CC1 (stereo unspecified) | -2.83%
10 | O=C(c1ccc(Cl)cc1)c1ccc(OCC(O)CN2CCCCC2)cc1 (stereo unspecified) | 42.5%
11 | Cc1ccc(C(=O)C(C)OC(=O)Cc2n[nH]c(=O)c3ccccc23)cc1C (stereo unspecified) | 5.46%
12 | CCOC(=O)c1ccccc1CN1C(=O)c2ccccc2S1(=O)=O | -3.26%
13 | CC1(C)Cc2cccc(OCC(N)=O)c2O1 | -15.1%
14 | O=C(Oc1ccccc1)c1ccc2nccnc2c1 | -169% (active)
15 | CSc1ncc(C(=O)Nc2ccc(C)cc2C)c(C)n1 | -213% (active)
16 | O=C(COC(=O)CCc1c[nH]c2ccccc12)Nc1cccc(Cl)c1 | -8.07%
17 | CCCCNc1nc2ccccc2nc1NS(=O)(=O)c1cccs1 | -1.02%
18 | Cc1cc(C)cc(C(=O)NCC(=O)OCC(=O)N2CCCCC2)c1 | -9.23%
19 | CC1(C)Cc2cccc(OCC(=O)N3CCN(c4ccc([N+](=O)[O-])cc4)CC3)c2O1 | -90.2% (active)

Row | Structure (SMILES) | activity change
20 | Cc1ccc(S(=O)(=O)NCCN2CCOCC2)cc1C | -76.1% (active)
21 | Cc1c(C(=O)NNC(=O)c2ccncc2)oc2ccccc12 | -13.1%
22 | O=C(CN1CCN(C(=O)c2cccc(F)c2)CC1)Nc1ccccc1F | 4.68%
23 | COc1cccc(NC(=O)CN2CCN(CC(=O)Nc3ccccc3Cl)CC2)c1 | 19.7%
24 | CC1(C)CN(CCc2ccccc2)C(=O)[C@H]1CC(=O)Nc1ccc(Br)cc1 | -7.47%
25 | Cc1cc(NC(=O)c2ccco2)c(=O)n(Cc2c(F)cccc2Cl)c1 | -11.4%
26 | CCOC(=O)c1cnn2c(SC)ncnc12 | 9.2%
27 | COc1ccc(NC(=O)CSc2nnnn2-c2cccc(OC)c2)cc1 | 52.5%
28 | O=C(COc1ccccc1F)Nc1nc(-c2ccccn2)cs1 | -8.89%
29 | Cc1ccc(OCC(=O)Nc2ccccc2C(=O)NC2CC2)cc1 | 36.5%
30 | O=C(COC(=O)Cc1ccc(Cl)cc1Cl)NCc1ccco1 | 5.01%
31 | CCC(Oc1ccccc1)C(=O)OCC(=O)Nc1c(C)nn(-c2ccccc2)c1C (stereo unspecified) | 0.17%
32 | Clc1ccc(-c2cc(-c3ccccn3)on2)c(Cl)c1 | -93.1% (active)
33 | CCCC[C@@H]1CN=C(N)N1CCc1cccc(F)c1 | -2.35%
34 | C[C@H](CO)N1C[C@H](C)[C@@H](CN(C)C(=O)c2cnccn2)Oc2ncc(Br)cc2C1=O | -7.83%
35 | C[C@H](CO)N1C[C@H](C)[C@@H](CN(C)S(=O)(=O)c2ccc(F)cc2)OCc2cnnn2CCCC1=O | -1.39%
36 | C=CCNC(=O)c1sc(SC)cc1-c1ccc(Cl)cc1 | -187% (active)
37 | Cc1ccc([C@H]2N[C@]3(CCCN(CC4CCCCC4)C3=O)[C@H]3C(=O)N(Cc4ccccc4)C(=O)[C@@H]23)cc1 | 2.25%
38 | COC(=O)C(Cc1c[nH]c2ccccc12)NC(=O)CCNC(=O)c1ccco1 (stereo unspecified) | 0.0904%

Row | Structure (SMILES) | activity change
39 | CN(CC(=O)Nc1ccc(F)cc1)C(=O)c1ccc(-c2ccc(Cl)cc2)o1 | -18.6%
40 | O=C(NCCc1ccccc1)/C(=C\c1ccc([N+](=O)[O-])cc1)NC(=O)c1ccccc1 | 23.3%
41 | O=C(Nc1ccc(Br)cc1)C1CCC(=O)N1Cc1ccccc1Cl (stereo unspecified) | -94.2% (active)
42 | O=C(CN1CCN(C(=O)c2ccco2)CC1)Nc1ccc2c(c1)OCO2 | -4.79%
43 | COc1cc(NC(=O)C2=C(C)OCCS2)c(Cl)cc1C(=O)NCCCN1CCCC(C)C1 (stereo unspecified) | 15%
44 | Cc1ccc(S(=O)(=O)N(C)C)cc1NC(=O)/C=C/c1cccs1 | -0.908%
45 | COc1ccc(CC(=O)Nc2c(C(N)=O)oc3ccccc23)cc1 | 26.6%
46 | C#CCN(C[C@@H]1[C@@H](OC(=O)NC2CC2)[C@@H](OC(=O)NC2CC2)Cn2c(=O)ccc(=O)n21)S(=O)(=O)c1ccc(C)cc1 | 2.34%
47 | CC1CN(C(=O)CCC(=O)NCCCN2CCC(Cc3ccccc3)CC2)c2cc(Cl)ccc2O1 (stereo unspecified) | -88.2% (active)
48 | O=C(COc1ccc(Cl)cc1Cl)N/N=C/c1ccccn1 | -7.76%
49 | COc1ccc(C(=O)Nc2sc(C)c(C)c2CN2CCOCC2)cc1 | -3.94%
50 | O=C(Nc1ccnn1C1CCN(C/C=C/c2ccc(F)cc2)CC1)C1CCCC1 | -105% (active)
51 | COC(=O)c1ccc(OC(=O)c2cnccn2)cc1 | -0.0992%
52 | COc1ccc(-n2c(-c3ccc(Cl)cc3)n[nH]c2=S)c(OC)c1 | -22.5%
53 | CSc1ncnc2c1ncn2CCCNCC(C)c1ccccc1 (stereo unspecified) | -15.1%
54 | CCOc1ccc(NC(=O)CN2CCN(CC(=O)Nc3ccc(OC)cc3)CC2)cc1 | -141% (active)
55 | COC(=O)Cn1nc(-c2ccccc2)c2cc(Cl)ccc21 | -4.79%
56 | COc1ccc(NC(=O)CCCOc2ccc(C(C)=O)cc2)cc1S(=O)(=O)N1CCCCC1 | -1.81%
